Assay outcomes (PubChem)
A selection: hits, their analogues and other compounds. The true share with any hit is near 0.9%.
TAR Tat displ: TAR RNA-Tat peptide displacers, HIV-1, primary screen, biochemical, FRET, FAM/TAMRA-labeled Tat | HIV-1 TAR RNA, Tat peptide displacement FRET; stronger effect = higher value | z-score (test concentration not listed) | actives 0.6% (n = 100,000) | AID 1259389, 2018; active = z-score of 3 or more in at least 2 runs
CDC25B-CDK2 inh: primary biochemical HTRF screen for blockers of M-phase inducer phosphatase 2 binding to CDK2/cyclin A; HTRF CDC25B-CDK2/CyclinA binding, anti-His/anti-Flag; stronger effect = higher value; P30305+P24941; z-score (test concentration not listed); actives 0.72% (n = 94,000); AID 1259370, 2018; in the data active = z-score above about 3.2
The depositor's hits bear a star; x = no result shown.

SMILES	TAR Tat displ	CDC25B-CDK2 inh
COc1cc(OC)cc(N2C(=O)N(C)c3ccccc3S2(=O)=O)c1	1.8	x
CCOC(=O)CSc1nnc(NCC(=O)OC)c(=O)[nH]1	x	4.2*
CCc1ccccc1N1CSC2=C(C#N)C(c3cccc(F)c3)CC(=O)N2C1 (stereo not given)	-1.2	6.3*
CCN(CC)CCNc1cc(N2CCCC2)c2noc3c2c1C(=O)c1ccccc1-3	-1	-0.38
Cc1sc(-c2nc(-c3cccc(Cl)c3)no2)cc1S(=O)(=O)N1CCc2ccccc2C1	1.7	x
O=C1c2cc([N+](=O)[O-])ccc2-c2ccc([N+](=O)[O-])cc21	x	0.65
Cc1ccc(C)c(N2CC(O)=C(c3nc4ccccc4n3C)C2=N)c1	0.55	-0.5
O=[N+]([O-])c1ccc(N2CCN(c3ccccc3)CC2)s1	3.5	x
O=C(/C=C/c1ccccc1)Nc1ccc2c(c1)C(=O)c1ccccc1C2=O	x	-4.1
Cn1c(CSc2ccccc2)n[nH]c1=S	x	-0.72
CN(Cc1ccccc1)C(=O)c1ccc2c(c1)CCN2S(=O)(=O)c1ccc(Br)cc1	1.6	0.1
CCN(CC)C(=O)c1sc(NC(=O)c2cc(-c3ccc(C)o3)nc3ccccc23)c(C(N)=O)c1C	8.5*	0.85
Cc1noc(NS(=O)(=O)c2ccc(NC(=O)c3nn(-c4ccccc4)ccc3=O)cc2)c1C	16*	-0.82
CCNc1cc(N2CCOCC2)c2noc3c2c1C(=O)c1ccccc1-3	11*	1.2
O=C(NC1CC1)c1cccc(-n2cnnc2)n1	0.64	x
Cc1ccccc1N1CSC2=C(C#N)C(c3cccs3)CC(=O)N2C1 (stereo not given)	0.89	5.1*
Oc1ccccc1CN(Cc1ccccc1)Cc1ccccc1	0.39	-0.68
Cc1ccc(S(=O)(=O)NC(=O)Nc2ncc3c(n2)CC(c2ccco2)CC3=O)cc1 (stereo not given)	2.8	8.3*
Cc1nc2ccccc2c2c1C(=O)N(CC(C)C)C2=O	-0.86	-0.98
CC(C)Cn1cc(NC(=O)NC(c2cccs2)C(C)C)c2ccccc2c1=O (stereo not given)	0.73	x
Cc1nnc(SCC(=O)Nc2ncc3c(n2)CC(c2ccco2)CC3=O)s1 (stereo not given)	-1.4	4.2
CN(C(=O)CSc1nc(-c2ccccc2)nc2cc(=O)[nH]n12)c1ccccc1	1.6	x
N#CC1=C2SCN(C3CCCCC3)CN2C(=O)CC1c1cccc2ccccc12 (stereo not given)	0.13	4.2*
COC(=O)c1cc(S(=O)(=O)Nc2cccc(SC)c2)cn1C	1	0.85
O=C1C(=O)N(Cc2ccccc2)c2ccccc21	2	0.31
SMILES	TAR Tat displ	CDC25B-CDK2 inh
O=C(CN1c2ccccc2NC2=C(C(=O)CCC2)C1c1ccco1)NCC1CCCO1 (stereo not given)	1.5	x
COc1ccc(OC)c(NC(=O)CCS(=O)(=O)c2ccc3c(c2)CC(C)N3C(=O)C2CC2)c1 (stereo not given)	-0.13	x
O=C(NCc1ccco1)c1ccc2c(=O)[nH]c3c(C(=O)NCC4CCCO4)sc(=S)n3c2c1 (stereo not given)	4.7*	x
CCc1nn(CCCC(=O)N2CCC3(CC2)OCCO3)c(=O)c2cc3occc3n12	x	-2.2
O=S(=O)(c1ccc2ccccc2c1)N1CCN(Cc2ccc3c(c2)OCO3)CC1	9*	-0.97
COc1cscc1C(=O)Nc1cc(C(F)(F)F)cc(C(F)(F)F)c1	x	-0.73
Cc1cc2c(cc1S(=O)(=O)NCc1ccc3c(c1)OCO3)n(C)c(=O)c(=O)n2C	2.1	x
CCc1ccccc1Nc1nc(-c2sc(N)nc2C)cs1	-7	2.6
O=C(Cn1c(=O)oc2cc(S(=O)(=O)N3CCCC3)ccc21)NCc1cccnc1	-0.49	-0.6
CCOC(=O)c1nn(-c2ccc(OC)cc2)c(=O)c2c(NC(=O)C3CCCC3)scc12	x	-1.4
COc1cccc2c1c(NC(=O)c1cc(C)oc1C)nn2C	x	-1.1
O=C1c2ccccc2-c2onc3c(N4CCOCC4)cc(NCCN4CCCC4)c1c23	-5	-1.8
CCOc1ccc(C2CC(=O)N3CN(C)CSC3=C2C#N)cc1OC (stereo not given)	-0.1	3.6*
Cc1ccc(C)n1-c1ccc(SCC(=O)O)cc1	27*	0.36
COCCCN(Cc1cccs1)S(=O)(=O)c1cc2[nH]c3c(c2cc1C)C(=O)CCC3	0.91	x
Cc1cc(N2CCc3ccccc3C2)n2nc(-c3ccccc3)nc2n1	0.32	1.8
Nc1cccc(/C=C/c2nc3ccc(N)cc3[nH]2)c1	2	12*
O=C(O)/C=C/c1ccc(O)c(O)c1	5.3	-1.6
CC(=O)Nc1ccc(-c2nc(-c3ccc4c(c3)ncn4C3CCCC3)no2)cc1	0.68	x
CN1C(C(=O)Nc2sc3c(c2C(N)=O)CCCC3)=CC(c2ccco2)=NS1(=O)=O	0.79	-1.4
Cc1ccc2oc(-c3ccc(C)c(N=C/C=C/c4ccc(Cl)cc4Cl)c3)nc2c1	x	-1.5
COc1ccc(-c2noc(CN(C(C)C)S(=O)(=O)c3ccc(Br)cc3)n2)cc1OC	1.5	-0.47
Oc1ccc(Cc2ccc(O)c3ncccc23)c2cccnc12	1.9	-3.8
CC1(C)N=C(N)N=C(N)N1c1c(Cl)cccc1Cl	x	7.9*
